In PubChem BioAssay AID1851 (National Center for Advancing Translational Sciences (NCATS), 2009):
Where “and” joins values, the source holds several entries; their conditions need not be identical. Equal entries are not always repeated. Among all 16,000 compounds or so, about 5,800 (36%) were called active. Roughly 23% stayed inconclusive and do not appear here. The call rests on the fitted dose curve; in most records, active means well fitted curve in the direction sought with a large enough effect; inconclusive means small, poorly fitted or top-dose-only effect, or effect the other way; inactive means no such curve, though single readings can be large or run the other way. The list shows a part of the results. More than one record can exist for a structure, and the calls need not agree. Square brackets hold non-standard residues; d marks the D form. Peptide text beside a SMILES is read from it. * marks the point of attachment. Cbz = O=C(OCc1ccccc1)*

What follows are compounds tested against Cytochrome P450 2C19 (Homo sapiens) (UniProt P33261) (assay: Cytochrome panel assay with activity outcomes). Conditions: recombinant CYP, pro-luciferin dealkylation, luminescence, p450-cyp2c19; series mostly up to 57.1 µM; activity, negative = inhibition: at the top concentration.
On the % scale 0 is the no-effect control and ±100 the full control effect.

Chain of Cytochrome P450 2C19 (Homo sapiens) (P33261 whole entry, looked up): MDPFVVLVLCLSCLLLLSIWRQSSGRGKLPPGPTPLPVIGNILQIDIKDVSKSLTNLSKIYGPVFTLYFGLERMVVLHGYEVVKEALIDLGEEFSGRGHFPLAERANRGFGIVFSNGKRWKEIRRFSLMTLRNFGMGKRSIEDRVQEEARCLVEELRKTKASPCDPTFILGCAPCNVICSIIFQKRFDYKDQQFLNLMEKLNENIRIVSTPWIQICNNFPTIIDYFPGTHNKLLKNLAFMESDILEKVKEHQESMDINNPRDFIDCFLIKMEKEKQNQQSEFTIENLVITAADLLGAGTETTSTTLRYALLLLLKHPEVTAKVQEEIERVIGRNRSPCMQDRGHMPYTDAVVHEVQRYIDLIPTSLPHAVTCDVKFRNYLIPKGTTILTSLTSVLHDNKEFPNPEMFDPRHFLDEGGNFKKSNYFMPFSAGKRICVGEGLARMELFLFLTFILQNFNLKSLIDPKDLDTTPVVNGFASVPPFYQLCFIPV

SMILES	activity, negative = inhibition	AC50
Cc1ccc(S(=O)(=O)NCc2ccccc2)cc1	-39.9% (inactive)	
CCOC(=O)C1CCCN(C(=O)c2cc3nc(-c4ccc5c(c4)OCO5)cc(C(F)(F)F)n3n2)C1 (centres undefined)		14.1 µM (active)
O=C(O)c1cc(=O)[nH]c(SCc2ccccc2)n1	-23.4% [at 11.4 µM] (inactive)	
O=C(NC[C@@H](O)CO)c1c(I)c(C(=O)NC[C@@H](O)CO)c(I)c(N(CCO)C(=O)CO)c1I		inactive
C(=C1/CCCC2=C1Nc1ncnn1C2c1ccccc1)/c1ccccc1 (centres undefined)	-28.3% (inactive)	
NCC[C@H](N)C(=O)O	-4.53% [at 11.4 µM] (inactive)	
COC(=O)CCC(NC(=O)OCc1ccccc1)C(=O)NC(CC(C)C)C(=O)OC (centres undefined) (Cbz-Glu(OMe)-Leu-OMe; configuration not given here)		11.2 µM (active)
COC(=O)C/C=C\[C@@H](C)[C@@H](/C=N\O[C@@H](C)CN1CCCc2nc(C)c(C)cc21)OC	-26.4% [at 11.4 µM] (inactive)	
O=C(O)CCCSc1nc2ccccc2s1	20.2% [at 11.4 µM] (inactive)	
FC(F)(F)c1cc(CN2CCC3(CCNCC3)CC2)cc(C(F)(F)F)c1	0.261% (inactive)	
NC(N)=NC(=O)Cc1c(Cl)cccc1Cl		inactive and 251 nM (active)
N=c1sc2ccccc2n1CCS (tested in a mixture with another compound)		1.58 µM (active)
CCC1CCCCN1Cc1cc(OC)c(O)c([N+](=O)[O-])c1 (centres undefined)	-2.44% (inactive)	
COc1ccccc1CN1CCCC2(CCN(C(=O)c3cnccn3)CC2)C1	-12.4% (inactive)	
O=C(CNC(=O)c1cccs1)NCC(=O)OCc1ccc(Cl)cc1Cl		5.01 µM (active)
CS(=O)(=O)Nc1cccc(-c2nc(Nc3ccc(F)cc3)c3ccccc3n2)c1		7.94 µM (active)
CC(=O)Nc1ccc(OC[C@@H](O)CNC(C)C)cc1	27.7% [at 25.6 µM] (inactive)	
COc1cccc(OC)c1OCCCN1CCOCC1	-65% (inactive)	
Cc1ccc(C)c(-n2c(CNC(=O)c3ccco3)nnc2SCC(=O)N2CCc3ccccc32)c1		inactive
CCNc1ncc2nc(-c3cn(C)c4ccccc34)c(=O)n(CCC#N)c2n1	-6.26% (inactive)	
COC(=O)c1cc(/C=C/c2ccccc2)on1		35.5 µM (active)

SMILES	activity, negative = inhibition	AC50
CC(C)CO/N=C1/C[C@@H](O)[C@@H](O)[C@@H]2[C@@H]3C(=O)N(Cc4ccc5c(c4)OCO5)C(=O)[C@H]3CC[C@H]12		3.98 µM (active)
Cc1ccc(NC(=O)/C(=C\c2ccc([N+](=O)[O-])cc2)NC(=O)c2ccccc2)cc1		1.41 µM (active)
COc1cccc(-c2nccc(NCc3ccc(OC)cc3OC)n2)c1		2.51 µM (active)
O=C1c2ccccc2S(=O)(=O)N1CCCCN1CCN(c2ncccn2)CC1		0.631 µM (active)
O=c1c(-c2cc(F)cc(F)c2)nc2cnc(N3CCOCC3)nc2n1C1CC1	24.5% (inactive)	
O=C(Oc1ccc2ccccc2c1Br)N1CCCCCC1		1.78 µM (active)
CN1CCC(N(C)C(=O)CCc2nc3ccccc3c(=O)[nH]2)CC1	11.4% (inactive)	
Fc1ccc(NC(=S)NCCc2ccccc2)c(F)c1F		0.355 µM (active)
O=C(/C=C\NCC(=O)c1ccccc1)c1ccc(F)cc1		2 µM (active)
CSc1ccc(Cl)c(C(=O)NCCOc2cc(C)ccc2C(C)C)c1		5.01 µM (active)
CC1(C)CCCN(C(=O)c2coc(=O)c(Br)c2)C1	-17.6% (inactive)	
C#CCCCO/N=C1/C[C@@H](O)[C@@H](O)[C@@H]2[C@@H]3C(=O)N(C[C@@H]4CCCO4)C(=O)[C@H]3CC[C@H]12	-15.3% [at 11.4 µM] (inactive)	
CC(=O)NNC(=O)CCC(=O)Nc1ccccc1	11.8% (inactive)	
CC(C)C(=O)C(C)(C)CCc1ccccn1	-41.1% [at 11.4 µM] (inactive)	
CN(C)c1ncc2nc(CCc3ccccc3)c(=O)n(CCC#N)c2n1		10 µM (active)
CN(C)c1ccc(-c2cc(Nc3ccc(F)cc3)ncn2)cc1		2 µM (active)
COC(=O)[C@](C)(N)Cc1ccc(O)cc1	-6.96% (inactive)	
CCOC(=O)C(=CNc1cccc(C)c1C)C(=O)OCC	16.7% (inactive)	
Oc1ccc(Cc2nccc3cc(O)c(O)cc23)cc1O	-17.6% [at 11.4 µM] (inactive)	
Cc1ccccc1NC(=O)CSc1nnc(-c2ccccc2)n1-c1ccccc1		2.24 µM (active)
CCOC(=O)c1c(-c2ccccc2)csc1NC(=O)c1cccc(N2C(=O)CCC2=O)c1		3.55 µM (active)

SMILES	activity, negative = inhibition	AC50
N#CCCn1c(=O)c(-c2ccc(Cl)cc2)nc2cnc(N3CCOCC3)nc21	-3.89% (inactive)	
Nc1cc2c(nc3c4ccccc4c(N)cc3[n+]2-c2cccc3ccccc23)c2ccccc12 (tested in a mixture with another compound)		1 µM (active)
CCC(=O)Nc1ccccc1C(=O)OCC(=O)c1ccccc1		3.55 µM (active)
COc1ccc(CNC(=O)C2CSC(=O)C2)cc1 (centres undefined)	-5.06% (inactive)	
COc1cccc(CN2C(=O)N(C(C)C)C(N(O)C(=O)NC(C)C)C2(C)C)c1OC (centres undefined)		14.1 µM (active)
CCCCCOC(=O)c1c(N)n(CCOC)c2nc3ccccc3nc12		14.1 µM (active)
Cn1c(=O)n(C)c2cc([N+](=O)[O-])c(N3CCN(C(=O)c4ccccc4Cl)CC3)cc21		17.8 µM (active)
O=c1c(-c2cccc(F)c2)nc2cncnc2n1Cc1ccccc1Cl		0.794 µM (active)
O=C(CSc1ccccc1C(=O)O)NCc1ccco1	-3.72% (inactive)	
CN(C)C(=O)c1ccc(-c2cc(N(C)Cc3ccco3)ncn2)cc1	-41.6% (inactive)	
O=C(c1ccc(Cl)cc1)N1CCCC(c2ccccc2)=N1		4.47 µM (active)
O=S(=O)(O)c1ccc2c(N=Nc3cccc4ccccc34)c(O)c(S(=O)(=O)O)cc2c1	13.7% [at 11.4 µM] (inactive)	
NC(=O)c1ccc[n+](CC(=O)OCCC23CC4CC(CC(C4)C2)C3)c1	-28.6% (inactive)	
COc1ccc(C(=O)/C=C2/c3ccccc3CC(C)(C)N2C)cc1		15.8 µM (active)
Cc1ccc(C)c(/C(O)=C2\C(=O)C(=O)N(Cc3cccnc3)C2c2cccnc2)c1 (centres undefined)	-0.22% (inactive)	
CN(C)c1ncc2nc(CCc3ccccc3)c(=O)n(C3CC3)c2n1		15.8 µM (active)
O=C(O)c1c(-c2c3ccc(=O)cc-3oc3cc(O)ccc23)cc2ccccc2c1-c1ccccc1	25.6% [at 11.4 µM] (inactive)	
Oc1c(Cl)cc(CN(Cc2cc(Cl)c(O)c(Cl)c2)C2CCCCC2)cc1Cl	-4.32% [at 11.4 µM] (inactive)	
Cc1cc(Cl)ccc1OCC(=O)N/N=C1\CCCc2ccccc21	-19.7% (inactive)	
Cc1[nH]c(N)nc(=S)c1CCC(=O)O	3.33% [at 11.4 µM] (inactive)	
CCOCC(=O)Nc1cc(-c2cn3cccnc3n2)ccc1C	29.5% (inactive)	

SMILES	activity, negative = inhibition	AC50
Cc1ccc(C(=O)C(OC(=O)CN2C(=O)c3ccccc3C2=O)c2ccccc2)cc1 (centres undefined)		3.55 µM (active)
CC(C)c1ccc(N=c2c([N+](=O)[O-])nn(-c3ccc4c(c3)OCCO4)n2O)cc1		11.2 µM (active)
Cc1cccc(CNc2ccnc(-c3ccoc3)n2)c1		10 µM (active)
O=C(Nc1ccccc1Cl)c1ccn[nH]1	14.8% (inactive)	
Fc1ccc(Nc2ccnc(-c3ccc4c(c3)OCO4)n2)cc1		2 µM (active)
O=C(O)[C@@H](S)[C@H](S)C(=O)O	-39.9% [at 11.4 µM] (inactive)	
O=C(/C=C/Nc1ccccc1)c1ccc(Oc2ncccn2)cc1		15.8 µM (active)
CC(C)[C@H](NC(=O)OCc1ccccc1)C(=O)N[C@H](C=O)Cc1ccccc1 (Cbz-Val-Phe-aldehyde)	-37.5% (inactive)	
CCn1c2ccccc2c2cc(N=C3SC(CC(=O)Nc4ccccc4)C(=O)N3C)ccc21 (centres undefined)		2 µM (active)
C[n+]1cc2c3c(ccc2c2ccc4cc5c(cc4c21)OCO5)OCO3		6.31 µM (active)
OCCNc1ncnc2c1ncn2[C@@H]1O[C@@H](CO)[C@H](O)[C@@H]1O	32.5% [at 11.4 µM] (inactive)	
OC[C@@H]1O[C@@H](n2cnc3c(SCc4ccccc4)ncnc32)[C@@H](O)[C@H]1O	1.35% [at 11.4 µM] (inactive)	
CSCC[C@H](C=O)NC(=O)[C@H](CC(C)C)NC(=O)[C@H](CC(C)C)NC(C)=O (Ac-Leu-Leu-[dM]-aldehyde)	-9.34% (inactive)	
Nc1nc(SC/C=C\c2ccccc2)c2[nH]cnc2n1		1.58 µM (active)
CCn1c(SCc2ccc(C(=O)Nc3nccs3)cc2)nnc1-c1ccc(NC(C)=O)cc1		5.01 µM (active)
NCC(=O)Nc1ccccc1	-29.3% [at 11.4 µM] (inactive)	
COC(=O)c1sccc1NC(=O)CN(C)NS(=O)(=O)c1ccc(F)cc1		14.1 µM (active)
CCCOc1ccccc1C1CC(=O)NC(C)=C1C(=O)OCC(C)C (centres undefined)		1.41 µM (active)
Cc1ccc(C(=O)c2cn(-c3ccc(F)c(Cl)c3)nn2)cc1	-17.5% (inactive)	
COC(=O)N1CCC2(CC1)CN(C(=O)Nc1ccc(OC)cc1)C2	3.06% (inactive)	
Clc1cccc(CSc2nnc(-c3sccc3-n3cccc3)o2)c1		1.58 µM (active)
